This is an account of results in the antibiotic and cytotoxicity screens of Wong et al. (2023).

Structures are written as SMILES. In all, about 39,000 compounds went through this assay and about 3,300 (8.5%) were called active. The sample as a whole holds a higher share of actives than the screen did.

The test system of the test is HepG2. Put plainly: cytotoxicity call (relative viability < 0.9). Particulars: 10 µM.
As for `C[C@@H]1CN([C@@H](C)CO)C(=O)c2c(c3ccccc3n2C)-c2ccccc2CO[C@H]1CN(C)Cc1ccc(Oc2ccccc2)cc1`, the cytotoxicity call was “inactive”.
Then `C[C@H]1CN([C@@H](C)CO)C(=O)c2cccc(NC(=O)Nc3ccc(C(F)(F)F)cc3)c2O[C@H]1CN(C)Cc1ccc(-c2ccccc2)cc1`, with “inactive”; and `C[C@@H]1CN([C@H](C)CO)C(=O)c2cccc(NS(=O)(=O)c3cccs3)c2O[C@@H]1CN(C)S(=O)(=O)c1ccccc1`, with “inactive”.
Then `COc1cc(C(=O)NCCCN2CCCN(CCCNC(=O)c3cc(OC)c(OC)c(OC)c3)CC2)cc(OC)c1OC`, with “inactive”; and `C[C@@H]1CN([C@@H](C)CO)C(=O)c2cccc(NC(=O)c3cnccn3)c2O[C@H]1CN(C)Cc1ccccc1`, with “inactive”.
`Cc1ccc(S(=O)(=O)Nc2ccc3c(c2)C(=O)N([C@H](C)CO)C[C@@H](C)[C@H](CN(C)S(=O)(=O)c2ccc(Cl)cc2)OCCCC[C@@H](C)O3)cc1`: the cytotoxicity call was “active”.
Then `COc1cc(N)ccn1`, with “active”; and `Cc1cc(C(=O)Nc2cccc3c2O[C@H](CN(C)C(=O)NC(C)C)[C@@H](C)CN([C@@H](C)CO)C3=O)n(C)n1`, with “inactive”.
Then `C[C@H](CO)N1C[C@H](C)[C@@H](CN(C)C(=O)Nc2ccc(F)cc2)Oc2c(NC(=O)c3ccc(-c4nccs4)cc3)cccc2C1=O`, with “inactive”.
Then `C[C@H]1CN([C@@H](C)CO)C(=O)Cc2cc(N(C)C)ccc2O[C@@H]1CN(C)S(=O)(=O)c1cn(C)cn1`, with “inactive”; and `C[C@@H]1CCCCO[C@H](CN(C)S(=O)(=O)c2cn(C)cn2)[C@@H](C)CN([C@@H](C)CO)C(=O)c2cc(N(C)C)ccc2O1`, with “inactive”.
Take `C[C@H](CO)N1C[C@H](C)[C@H](CN(C)C(=O)C2CCCCC2)OCCCC[C@H](C)Oc2ccc(NC(=O)c3ccccc3)cc2C1=O`: the cytotoxicity call is “inactive”.
Next, `Nc1ncn(C(=O)c2ccccc2)n1`: “inactive”; `COc1ccccc1OCC(O)COC(N)=O` (configuration not stated): “active”.
Next, `O/N=C/c1c(Cl)cccc1Cl`: “inactive”.
Then `COc1ccc(S(=O)(=O)Nc2ccc3c(c2)C(=O)N([C@H](C)CO)C[C@H](C)[C@@H](CN(C)S(=O)(=O)c2ccc(Cl)cc2)OCCCC[C@@H](C)O3)cc1`, with “active”.
With `COc1ccc(S(=O)(=O)N(C)C[C@H]2Oc3ccc(NS(=O)(=O)c4cccs4)cc3C(=O)N([C@H](C)CO)C[C@H]2C)cc1`, the cytotoxicity call was “inactive”.
Next, `CC(C)(CO)Nc1ncnc(N)c1[N+](=O)[O-]`: “inactive”; `C[C@@H]1CCCCO[C@H](CN(C)C(=O)Nc2ccc(C(F)(F)F)cc2)[C@@H](C)CN([C@H](C)CO)C(=O)c2cc(NS(=O)(=O)c3ccc(Cl)cc3)ccc2O1`: “inactive”.
Next, `C[C@@H]1CCCCO[C@@H](CN(C)CC2CCCCC2)[C@H](C)CN([C@H](C)CO)C(=O)c2cc(NC(=O)NC3CCCCC3)ccc2O1`: “inactive”.
Regarding `Cc1ccc(S(=O)(=O)N(C)C[C@@H]2OCCCC[C@@H](C)Oc3ccc(NC(=O)Nc4ccc(C(F)(F)F)cc4)cc3C(=O)N([C@@H](C)CO)C[C@H]2C)cc1`, the cytotoxicity call was “active”.
On to `C[C@H](CO)N1C[C@H](C)[C@H](CN(C)Cc2cccc(C(F)(F)F)c2)Oc2ncc(/C=C/c3ccccc3)cc2C1=O`, for which the cytotoxicity call was “active”.
With `C[C@@H]1CN([C@@H](C)CO)C(=O)c2cc(NC(=O)C3CC3)ccc2O[C@@H]1CN(C)S(=O)(=O)c1ccc(Cl)cc1`, the cytotoxicity call was “inactive”.
Next, `Cc1noc(C)c1NC(=O)Nc1ccc2c(c1)C(=O)N([C@@H](C)CO)C[C@H](C)[C@@H](CN(C)Cc1ccc(Cl)c(Cl)c1)OCCCC[C@@H](C)O2`: “active”.
Next, `C[C@H]1[C@H]([Si](C)(C)F)[C@@H](CCO)O[C@]12C(=O)N(Cc1cccc(N3C(=O)COc4ccccc43)c1)c1ccccc12`: “inactive”; `CCC(=O)NCc1nccc(N(C)C)n1`: “inactive”.
Then `C[C@@H]1CCCCO[C@@H](CN(C)C(=O)CCC(F)(F)F)[C@H](C)CN([C@@H](C)CO)C(=O)c2cc(NC(=O)Cc3ccccc3)ccc2O1`, with “inactive”; and `C[C@@H]1CN([C@@H](C)CO)C(=O)Cc2cc(NS(=O)(=O)c3ccccc3)ccc2O[C@@H]1CN(C)S(=O)(=O)c1cn(C)cn1`, with “inactive”.
In the case of `C[C@@H]1CN([C@H](C)CO)C(=O)c2c(c3ccccc3n2C)-c2ccccc2CO[C@H]1CN(C)C(=O)[C@H](C)c1ccccc1`, the cytotoxicity call is “inactive”.
Next, `C[C@@H]1CN([C@@H](C)CO)C(=O)Cc2cc(NS(=O)(=O)c3ccc(F)cc3)ccc2O[C@@H]1CN(C)Cc1ccc(Oc2ccccc2)cc1`: “active”; `COCC(=O)Nc1ccc2c(c1)C(=O)N(C)[C@@H]1CC[C@H](CC(=O)NC3Cc4ccccc4C3)O[C@H]1CO2`: “inactive”.
Then `C[C@@H]1CCCCO[C@@H](CN(C)Cc2ccccc2)[C@H](C)CN([C@H](C)CO)C(=O)c2cc(NC(=O)Nc3ccccc3)ccc2O1`, with “active”.
Then `CCCc1ncc(C[n+]2ccccc2C)c(N)n1.[Cl-]`, with “inactive”.
For `CC(C)NC(=O)Nc1ccc2c(c1)CC(=O)N([C@H](C)CO)C[C@H](C)[C@H](CN(C)C(=O)NC1CCCCC1)O2`, the cytotoxicity call was “inactive”.
For `COc1ccc(O)cc1`, the cytotoxicity call is “inactive”.
Then `COc1ccc(NC(=O)Nc2cccc3c2O[C@H](CN(C)C(=O)Nc2cccc4ccccc24)[C@H](C)CN([C@@H](C)CO)C3=O)cc1`, with “inactive”; and `CO[C@H]1O[C@H](CO)[C@@H](OC(=O)Nc2ccccc2-c2ccccc2)[C@H](OC(=O)Nc2ccc3c(c2)OCO3)[C@H]1OC(=O)Nc1ccc2c(c1)OCO2`, with “inactive”; and `Cc1ccc(S(=O)(=O)N(C)C[C@H]2Oc3ccc(NC(=O)Nc4cccc5ccccc45)cc3CC(=O)N([C@@H](C)CO)C[C@H]2C)cc1`, with “inactive”.
Next, `C[C@H]1CN([C@@H](C)CO)C(=O)c2cc(NC(=O)Nc3ccc4c(c3)OCO4)ccc2O[C@@H]1CN(C)C(=O)Nc1cccc2ccccc12`: “inactive”.
For `C[C@H]1CN([C@@H](C)CO)S(=O)(=O)c2ccc(C#CC3(O)CCCC3)cc2O[C@H]1CN(C)C(=O)Nc1ccc(F)cc1`, the cytotoxicity call is “inactive”.
Next, `COc1ccc([Si](C)(C)[C@@H]2[C@@H](CC(=O)N3Cc4ccccc4C[C@H]3CO)O[C@]3(C(=O)N(Cc4ccc(N5C(=O)c6cccc7cccc5c67)cc4)c4ccccc43)[C@H]2C)cc1`: “inactive”.
Next, `C[C@@H]1CCCCO[C@@H](CN(C)C(=O)CCC(F)(F)F)[C@H](C)CN([C@H](C)CO)C(=O)c2cc(NS(=O)(=O)c3cccs3)ccc2O1`: “inactive”; `CC(C)NC(=O)N(C)C[C@@H]1Oc2cc(C#Cc3ccccn3)ccc2S(=O)(=O)N([C@@H](C)CO)C[C@H]1C`: “inactive”; `COCC(=O)Nc1ccc2c(c1)C(=O)N(C)C[C@H](OC)[C@@H](C)CN(Cc1ccccc1OC)[C@@H](C)CO2`: “inactive”.
Then `COc1ccc2c3c([nH]c2c1)[C@@H](CO)N(CC1CCCCC1)C[C@]13CCN(CC1)C(=O)NC1CCCC1`, with “inactive”; and `CN1C(=O)c2cc(NC(=O)Cc3cccs3)ccc2OC[C@H]2O[C@@H](CC(=O)NCCc3ccncc3)CC[C@H]21`, with “inactive”.
As to `C[C@H](CO)N1C[C@H](C)[C@H](CN(C)Cc2ccc(Oc3ccccc3)cc2)Oc2c(NC(=O)Nc3ccc(C(F)(F)F)cc3)cccc2C1=O`, the cytotoxicity call was “inactive”.
Then `C[C@@H]1CN([C@@H](C)CO)C(=O)c2c(c3ccccc3n2C)-c2ccccc2CO[C@H]1CN(C)S(=O)(=O)c1ccc(Cl)cc1`, with “active”.
In the case of `N#Cc1c(Oc2ccc(F)c(NC(=O)Cc3cccc(C(F)(F)F)c3)c2)ccc2nc(NC(=O)C3CC3)sc12`, the cytotoxicity call is “active”.
Next, `O=C(O)Cn1nnc(-c2ccccc2)n1`: “inactive”; `Cc1ccc(S(=O)(=O)Nc2cccc3c2O[C@@H](CN(C)Cc2ccc(Oc4ccccc4)cc2)[C@H](C)CN([C@H](C)CO)C3=O)cc1`: “inactive”.
Next, `Cn1c(CC#N)n[nH]c1=S`: “inactive”; `C[C@@H]1CN([C@H](C)CO)C(=O)c2cc(NC(=O)Cn3cnnn3)ccc2O[C@@H]1CN(C)S(=O)(=O)c1cn(C)cn1`: “inactive”.
Next, `Cc1ccc(S(=O)(=O)N(C)C[C@H]2Oc3c(NC(=O)c4ccncc4)cccc3C(=O)N([C@@H](C)CO)C[C@@H]2C)cc1`: “inactive”; `COc1ccc(CN(C)C[C@H]2OCCCC[C@@H](C)Oc3ccc(NS(=O)(=O)c4c(C)noc4C)cc3C(=O)N([C@H](C)CO)C[C@@H]2C)cc1`: “inactive”; `C[C@@H]1CN([C@@H](C)CO)C(=O)c2cc(NC(=O)Nc3cccc4ccccc34)ccc2O[C@H]1CN(C)C(=O)NC1CCCCC1`: “inactive”.
`COc1ccc2c3c([nH]c2c1)[C@@H](CO)N(C[C@]13CCN(CC1)C(=O)Nc1cccc(c1)F)C(=O)c1ccc(cc1)F`: the cytotoxicity call is “inactive”.
